Measurements taken from ChEMBL document CHEMBL4513137, “CO-ADD screening of University of Manchester (UK) compounds”.
Entries with a potency or affinity are not part of this list.

Assays:
[1] = test system: Staphylococcus aureus; conditions: Concentration 32 ug.mL-1; ASSAY_TEST Inhibition of Bacterial Growth; detection method Absorption (OD600); MEDIA CAMHB; plate type 384well; NBS; CORNING #3640; time 18 hr
[2] = test system: Escherichia coli; conditions: Concentration 32 ug.mL-1; ASSAY_TEST Inhibition of Bacterial Growth; detection method Absorption (OD600); MEDIA CAMHB; plate type 384well; NBS; CORNING #3640; time 18 hr

SMILES	Inhibition [1]	Inhibition [2]
O=[N+]([O-])c1ccc(-c2ccccc2Nc2ccccc2)c(Cl)c1	13.69%	-8.34%
Cc1cc(C)c(Nc2ccccc2-c2ccc([N+](=O)[O-])cc2)c(C)c1	-5.17%	1.23%
O=[N+]([O-])c1ccc(-c2c(Nc3ccccc3)cccc2-c2ccccc2)cc1	23.01%	-0.69%
COc1cc([N+](=O)[O-])ccc1-c1c(Nc2ccccc2)cccc1OC	27.31%	7.58%
O=[N+]([O-])c1ccc(-c2ccccc2Nc2ccccc2)cc1	-5.74%	3.34%
O=[N+]([O-])c1ccc2c3ccccc3n(-c3ccccc3)c2c1	11.65%	-9.21%
CN(c1ccccc1)c1ccccc1-c1ccc([N+](=O)[O-])cc1	9.33%	-0.45%
O=[N+]([O-])c1ccc(-c2ccccc2Nc2ccccc2)cc1C(F)(F)F	23.3%	4.01%
CC[C@@H](Nc1ccccc1-c1c(Cl)cc(Br)cc1Cl)c1ccccc1	29.88%	4.43%
COc1cccc(N(C)c2cccc(OC)c2-c2ccc([N+](=O)[O-])cc2C)c1	23.07%	1.91%
O=[N+]([O-])c1ccc(-c2ccccc2N(Cc2ccccc2)c2ccccc2)cc1	20.79%	4.24%
COc1ccc(Nc2ccccc2-c2ccc([N+](=O)[O-])cc2)cc1	17.68%	-1.45%
Cc1cccc(C)c1Nc1ccccc1-c1ccccc1[N+](=O)[O-]	57.09%	4.01%
